# Rows were chosen to be rich in hits. Some 21% of all compounds tested hit in one or more screens of this group.
# Pf growth 48h: P. falciparum growth inhibition at 48 hours (one generation) | P. falciparum luciferase growth in erythrocytes, 48 h | Potency, µM (titrated, usually from 28.7 µM), without a hit: at the highest dose activity change, negative = inhibition, hits mostly inhibitors | actives 5.9% (n = 310,000); also: potency is read from the fitted curve at half-maximal effect; % is scaled to controls: 0 for no effect and ±100 for the full control effect
#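 Here the parasites carry a stable luciferase gene and grow inside erythrocytes in Albumax-based RPMI medium with compound for one erythrocytic cycle. Activity is scored as loss of luminescent signal.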
# Shiga inhibitor: blocks Shiga toxin action in Vero cells; Vero cells, Shiga toxin protein synthesis inhibition reporter; inhibition, % at 38.7 µM; actives 9.2% (n = 290,000); AID 2315; in the data active = inhibition mostly above about 28%, no sharp cut-off; inactive = mostly below about 43%; also: 0% is about no effect
# Pf growth 96h: inhibits malaria parasite growth, 96 h; P. falciparum luciferase reporter growth, 96 h; Potency, µM (highest dose often 28.7 µM), without a hit: top-dose activity change, negative = inhibition, usual class: inhibitors; actives 6.9% (n = 320,000); also: potency is read from the fitted curve at half-maximal effect; % is scaled to controls: 0 for no effect and ±100 for the full control effect
#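 P. falciparum expressing integrated firefly luciferase, in erythrocytes at 2% hematocrit, 0.05% parasitemia, incubated with compounds 96 h at 37 C, 5% CO2. Growth inhibition read as loss of luminescence; two-generation exposure targets delayed-death apicoplast inhibitors.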
# Sm TGR inh: inhibitors of Schistosoma mansoni thioredoxin glutathione reductase. purified TGR, DTNB reduction, TNB absorbance 405 nm. Potency, µM (titrated, usually from 114 µM), for the others: at the top dose activity change, negative = inhibition, most hits filed as inhibitors. actives 3% (n = 360,000). AID 485364; also: potency is read from the fitted curve at half-maximal effect; % is scaled to controls: 0 for no effect and ±100 for the full control effect; nearly all actives have a fitted effect of over 60% in size
#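 Kinetic colorimetric format: TGR-catalysed, NADPH-driven DTNB reduction monitored via TNB absorbance. Enzyme dispensed at 20 nM; compound exposure 15 min at room temperature before reaction start.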
# NS1 function inh: inhibitors of influenza NS1 protein function; actives 0.4% (n = 270,000); Potency, µM (titrated, usually from 46.1 µM), for the others: top-dose activity, positive = more growth; calls by dose curve; also: potency is read from the fitted curve at half-maximal effect; actives are rising curves; nearly all actives have a fitted effect of over 50% in size
#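 Growth recovery, yeast-based: influenza A NS1 expressed in S. cerevisiae causes slow growth, and suppressors are detected by OD600. The parent strain without NS1 is used as positive control.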
# CHX counter: counter-screen hit for Shiga toxin inhibitors, cycloheximide | actives 12% (n = 300,000) | cell reporter, cycloheximide protein synthesis inhibition counterscreen | AID 2314 | max response, %; in the data active = max response mostly above about 13%, no sharp cut-off; inactive = mostly below about 14%; also: read at 38.3 µM for the half of the compounds with a filed dose; 0% is about no effect
# Active calls of the source: *; ? = inconclusive; / = no result given; ! = not active in a repeat; [ ] = another dose, or the depositor's remark. Unless noted, calls follow the shape of the dose curve; as a rule, active = well fitted curve in the direction sought with a large enough effect; inconclusive = small, poorly fitted or top-dose-only effect, or another doubt; inactive = no such curve, though single readings can be large; an effect the other way counts as inactive or inconclusive.
SMILES,Pf growth 48h,Shiga inhibitor,Pf growth 96h,Sm TGR inh,NS1 function inh,CHX counter
CCOC(=O)c1c(NC(=O)CS(=O)(=O)c2ccc(C)cc2)sc2c1CCCCC2,/,/,/,5%,/,/
O=C(Nc1ccc(F)c(Cl)c1)C1CCN(C(=O)c2ccc(F)cc2)CC1,/,/,/,5%,/,/
CCc1nn(CC(=O)Nc2c(C)cccc2C)c(=O)c2cc3sccc3n12,/,/,/,5%,/,/
Cc1ccc2c(c1)NC(=O)C(CC(=O)Nc1ccccc1Cl)O2 (stereo not drawn),/,/,/,-1%,/,/
CCOc1ccc(NC(=O)c2ccc(NC(=O)c3ccccc3Br)cc2)cc1,0%,/,11%,-1%,/,/
O=C(C1CCCCN1S(=O)(=O)c1ccccc1)N1CCN(C(c2ccccc2)c2ccccc2)CC1 (stereo not drawn),1.9µM*,13,1.9µM*,18%,22%,3
CCOc1ccccc1N1CCN(C(=O)c2ccccc2SCC(=O)N2CCCC2)CC1,?,27*,13µM*,-4%,4%,15*
NC(=O)NC(=O)COC(=O)c1cccc(S(=O)(=O)N2CCCCCC2)c1,-11%,-4,9%,4%,-7%,-3
NC(=O)c1sc2nc(-c3ccccc3)ccc2c1N,?,97*,0%,-21%,-6%,35*
CCCc1c(C(=O)Nc2ccc(C(F)(F)F)cc2)cnn1-c1ccccc1,?,-3,?,9%,2%,1
Cc1oc2c(cc(NS(=O)(=O)c3ccc(F)cc3)c3ccccc32)c1C(=O)OCc1ccccc1,/,/,/,-10%,/,/
CC(C)CN(C(=O)CN1C(=O)NC2(CCc3ccccc32)C1=O)C1CCS(=O)(=O)C1 (stereo not drawn),?,/,-1%,-6%,/,/
COCCn1c(N)c(N(Cc2ccccc2)C(=O)c2cc3ccccc3o2)c(=O)[nH]c1=O,245%,13,0%,0%,/,1
Cc1cc(=O)[nH]c(N/N=C/c2ccc(-c3ccc(F)cc3)o2)n1,7%,50,50%,-10%,?,15
Cc1ccc(C(=O)NCCSc2ccc(Cl)cc2)cc1[N+](=O)[O-],13µM*,4,4.1µM*,2%,?,6
S=C(NCc1cccs1)Nc1ccccc1Cl,7%,44*,-16%,11µM*,?,24*
Cc1cc(S(=O)(=O)Nc2cc3c(cc2Cl)n(C)c(=O)c(=O)n3C)ccc1F,/,/,/,-1%,/,/
Oc1sc(C=Nc2ccc(F)cc2)c2ccccc12,4.7µM*,13*,3.3µM*,17%,4%,57*
CCN(c1ccccc1)S(=O)(=O)c1nnc(NC(=O)c2ccco2)s1,42%,-7,21%,20µM*!,2%,-3
Cc1ccc2nc(=O)c(NNc3ccccc3)cnc2c1,186%,21,219%,-9%,6%,23*
O=c1cc(O)c2sc(Nc3cccc(C(F)(F)F)c3)nc2[nH]1,?,-1,0%,-3%,?,3
Cc1ccccc1-c1noc(CCC(=O)Nc2cccc(C)c2C)n1,/,/,/,11%,/,/
Cc1ccc(-c2cccc(C3CC=CC4C3C(=O)N(Cc3ccccc3)C4c3ccc(C(F)(F)F)cc3)c2)cc1 (stereo not drawn),?,9,?,-7%,2%,0
CC1(C)Cc2c(sc(NC(=O)C(=O)N3CCCC3)c2C(N)=O)CO1,11%,10,-5%,-9%,7%,-5
C=C(C)c1cccc(C(C)(C)NC(=O)Nc2ccc(C)cn2)c1,30%,63*,?,0%,5%,21*
SMILES,Pf growth 48h,Shiga inhibitor,Pf growth 96h,Sm TGR inh,NS1 function inh,CHX counter
COC(=O)c1cccc(COC(=O)c2ccc(N(C)C)cc2)c1,47%,19,20%,0%,1%,-3
Cc1cccc(-n2c(SCC(=O)NCc3ccco3)nc3ccccc3c2=O)c1,?,12,-25%,-9%,-12%,2
C/C(CC(=O)Nc1ccccn1)=N\NC(=O)c1cnccn1,12%,79*,-11%,16%,-2%,44*
COc1ccc(NC(=O)c2c(NCc3cccs3)sc3c2CCCCC3)cc1,/,/,/,18µM*,/,/
Cc1cc(C)c2nc(N(CCCN(C)C)C(=O)C3=COCCO3)sc2c1,12µM*,/,?,0%,/,/
CC(C)CN(C(=O)COC(=O)C12CC3CC(CC(C3)C1)C2)c1c(N)n(Cc2ccccc2)c(=O)[nH]c1=O,1.2µM*,/,0.13µM*,-1%,/,/
O=C(Nc1ccc(Cl)cc1)Nc1cccnc1,/,55*,?,3%,-49%,37*
c1ccc2c(-c3csc(-c4ccncc4)n3)c[nH]c2c1,-55%,96*,?,2%[57.1 µM],-42%,45*
CC(=O)Nc1cccc(C(=O)NCc2ccc3c(c2)CCN3C(=O)c2ccc(F)cc2)c1,/,/,/,4%,/,/
CC1=C(C(=O)Nc2ccc(Cl)cc2)C(C(C)C)n2nc(SCc3cccc(C)c3)nc2N1 (stereo not drawn),/,/,/,0%,/,/
CCOc1ncccc1C(=O)N1CCN(c2ccc(C(F)(F)F)cn2)CC1,-5%,2,5%,-9%,/,-2
CC(C)CNC1=C(C(=S)Nc2ccccc2)C(=O)CC(C)(C)C1,?,-3,-20%,-4%,1%,-5
Cc1csc(NC(=O)c2ccc3nc[nH]c3c2)n1,169%,49,396%,-3%,2%,52*
O=C(c1cccs1)N1CCc2ccccc21,69%,70*,102%,-2%,-28%,54*
CCC(C)NC(=O)COc1ccc(OCc2ccccc2)cc1 (stereo not drawn),20%,-8,-4%,-5%,/,12*
CCN(c1cccc(C)c1)S(=O)(=O)c1nnc(NC(=O)c2ccco2)s1,22%,-15,?,25µM*,-4%,-3
CCc1ccccc1NC(=O)CN(C)C(=O)c1cc(C2CC2)nc2c1cnn2C(C)C,12µM*,/,?,-4%,/,/
CN(C(=O)NCc1noc2ccccc12)c1cccc(Cl)c1,/,/,/,-7%,/,/
O=C(CSc1ccc2ccccc2c1)N1CCN(c2ccc(O)cc2)CC1,6%,52,3%,50µM*,-9%,19
